Assay results taken from ChEMBL document CHEMBL4513216, “Probing the Open Global Health Chemical Diversity Library for Multistage-Active Starting Points for Next-Generation Antimalarials” (ACS Infect Dis, 2020).
The whole screen tested about 69,000 compounds, of which about 8,600 (12%) showed an effect of 50% or more. The list comes from a sample in which strong results are over-represented; it also holds similar structures and randomly drawn compounds.

Each molecule was assayed on Plasmodium berghei (assay: Screen against P. berghei liver stage (PbLuc), transformed with Luciferase, at 10uM). Settings: tested at 10 uM.
Format: functional, HepG2
With `Cc1ccc(C(=O)NS(=O)(=O)c2c(Cl)cccc2Cl)c(=O)[nH]1` the INHIBITION was 19.4%. Molecule `Cc1cccc(NC(=O)[C@@H]2CCCN2Cc2ccc(C#N)cc2F)n1` has an INHIBITION of 25.2%. Molecule `O=S(=O)(Cc1ccc(F)cc1)NCCc1nnc2n1CCC2` has an INHIBITION of 30.5%. Work on `Cc1cc(NC(=O)CN2CCC(N3CCNC3=O)CC2)on1` yielded an INHIBITION of -71.2%. In the case of `CCn1cc(Br)c(C(=O)NCc2cnn(C)c2)n1`, the INHIBITION is reported as -13.2%. Work on `c1cnc(C2CCCN(Cc3ccsc3)C2)cn1` (stereo not given) yielded an INHIBITION of 25.4%. `CC(=O)NCCNC(=O)Nc1cccc(Cl)c1SC(F)F` showed an INHIBITION of 46.4%. `CCOCCn1nc(C)cc1C(=O)N1CC[C@@](O)(COC)C(C)(C)C1` showed an INHIBITION of 16.2%. `Cc1ccc(C(=O)N2CCCC(c3nncn3C)C2)c(C)c1` (stereo not given) showed an INHIBITION of 45.1%. For `CCN(CC)C(=O)C1CCC(=O)N(CCc2cccc(F)c2)C1` (stereo not given), the INHIBITION was 12.3%. Work on `Cc1cc(C(=O)NCC2OCCc3cn(CC4CC4)nc32)c(C)[nH]1` (stereo not given) yielded an INHIBITION of 26.5%. With `CCCc1nc(C)c(CNc2nc(C)nc3oc(C)nc23)s1` the INHIBITION was 48.9%. In the case of `Cc1cc(C)n(CCCn2cncc2-c2ccc3c(c2)CC(C)N3C)n1` (stereo not given), the INHIBITION is reported as 42.6%. For `COCCNC(=O)NCc1ccc(-n2ccc(C(F)(F)F)n2)cc1`, the INHIBITION was -42.1%. With `Cc1ccc(-c2ccc(C(=O)NCCS(N)(=O)=O)c(F)c2)cc1` the INHIBITION was 55.4%. Molecule `Cc1cc(C(=O)N2CCC[C@]3(C[C@@H](OCC4CC4)CO3)C2)no1` has an INHIBITION of 21.8%. For `CC(C)(C)OC(=O)N1CCC[C@H](NCc2cc[nH]c2)C1`, the INHIBITION was 49.5%. For `O=C(c1ccoc1)N1CCc2ncc(Cn3cccn3)n2CC1`, the INHIBITION was -3.33%. In the case of `CC(=O)N1[C@H](CN(C)C)C[C@@H]2CN(C(=O)c3ccsc3)CC[C@@H]21`, the INHIBITION is reported as -24.5%. In the case of `Cc1nn(C)c(NC(=O)C2SCCc3ccccc32)c1C` (stereo not given), the INHIBITION is reported as 74%. In the case of `COc1ccc(S(=O)(=O)NC(=O)C(C)OC)c(OC)c1` (stereo not given), the INHIBITION is reported as 33%. `CCc1nc(CN2CCN(C(=O)c3cc(C)no3)CC2)cs1` was tested, and the INHIBITION was -35.7%. `CCOCC1CN(C(=O)c2ccncc2)Cc2nn(C)cc21` (stereo not given) showed an INHIBITION of -46.9%. In the case of `CC1=C(C#N)C(=O)NC(=O)/C1=C\c1c(C)[nH]n(-c2ccccc2)c1=O`, the INHIBITION is reported as -25.6%. Molecule `CC(=O)N1CCC(NC(=O)c2ccccc2-n2cnnn2)CC1` has an INHIBITION of 35.9%. Molecule `c1cnc(N2CCCC(NCc3ccc(-n4ccnc4)cc3)C2)nc1` (stereo not given) has an INHIBITION of 60.4%. For `CC(C)COC(=O)N1CCN(C(=O)c2ccc3nccn3c2)CC1`, the INHIBITION was 50.1%. For `Cn1cc(CN2CC[C@@H]3[C@@H]2CCN3Cc2ccc3c(c2)OCO3)cn1`, the INHIBITION was 60.5%. Molecule `O=C(c1ccc2nncn2c1)N1CCCCC1Cn1cccn1` (stereo not given) has an INHIBITION of 54.4%. With `CC(C1CCN(Cc2cnc(-c3cccs3)nc2)CC1)N(C)C` (stereo not given) the INHIBITION was 18.8%. Molecule `COc1ccc(CCCN(C)C(=O)c2cc(Cl)c[nH]2)cc1OC` has an INHIBITION of 16.6%. In the case of `Cc1nccc(N[C@H]2CN(C(=O)CN3CCCC3=O)C[C@@H]2C(C)C)n1`, the INHIBITION is reported as 62.9%. In the case of `Cc1nc(N(Cc2ccncc2)CC2CCCO2)c2ccsc2n1` (stereo not given), the INHIBITION is reported as 40.8%. Molecule `CC(C)(C)OC(=O)N1CCCc2ccc(NCc3ccon3)cc21` has an INHIBITION of 55.4%. For `O=C(COCC1CC1)N1CCCC(n2cccn2)C1` (stereo not given), the INHIBITION was 8.48%. Work on `CC(O)(CCc1ccccc1)CNC(=O)c1ccc(F)cc1` (stereo not given) yielded an INHIBITION of 26.8%. Work on `CCc1nn(C)c(Cl)c1CN1CCC(Cc2nncn2C)CC1` yielded an INHIBITION of -7.25%. Molecule `CCc1oc(C(=O)N[C@@H]2c3ccccc3C[C@@H]2O)cc1C` has an INHIBITION of 12.9%. In the case of `CC(C)c1ncncc1C(=O)N1CCN(Cc2ccccn2)CC1`, the INHIBITION is reported as 5.9%. `CCCN1CCc2nc(SCc3ccc(F)cc3)[nH]c(=O)c2C1` was tested, and the INHIBITION was 20%. `COCCN1C[C@@H](C)[C@@]2(COCCN(C(=O)c3cnc(C)cn3)C2)C1` gave an INHIBITION of 8.57%. `CC(c1ccc(F)c(F)c1)N(C)CCS(=O)(=O)CCC(N)=O` (stereo not given) was tested, and the INHIBITION was 41.5%. In the case of `Cc1ccc(OCCN(C)C(C)c2cccc(S(N)(=O)=O)c2)cc1` (stereo not given), the INHIBITION is reported as -31.8%. With `Cc1nc(CN2CC3(CCN(c4nccs4)C3)CC2=O)cs1` (stereo not given) the INHIBITION was -3.52%. `NC(=O)C(Nc1ccc(Cl)cc1)c1ccc(F)cc1` (stereo not given) was tested, and the INHIBITION was 4.81%. `COCC(O)CN1CCC(NC(=O)c2ccccc2Cl)CC1` (stereo not given) gave an INHIBITION of 19.6%. `CN1CCC(Oc2ccc(NC(=O)c3cccc(Cl)c3)cc2)CC1` gave an INHIBITION of 65.1%. `O=C(c1ccc(COc2ccccc2Cl)o1)N1N=CCC1(O)C(F)(F)F` (stereo not given) gave an INHIBITION of 4.66%. `CN(Cc1ccccc1)CC(O)Cn1cnc2ccsc2c1=O` (stereo not given) gave an INHIBITION of 56.6%. Work on `CC(C)CN1C[C@H]2CCN(c3ncccn3)CC[C@H]2S1(=O)=O` yielded an INHIBITION of -14.9%. Work on `CCNC(=O)[C@@H]1C[C@@H](N)CN1Cc1ccc(Sc2ccc(C)cc2)o1` yielded an INHIBITION of 77.7%. For `CC1CCCCN1CCNC(=O)NCc1ccc(C#N)cc1F` (stereo not given), the INHIBITION was 50.7%. For `Cc1cccc(COC2COC3(CCN(S(C)(=O)=O)CC3)C2)n1` (stereo not given), the INHIBITION was 44.2%. Work on `Cc1cc(C)c(CCNC(=O)CN2CCCN(C(N)=O)CC2)c(C)c1` yielded an INHIBITION of 66.6%. `Cc1ccc(N2CCC(CCN3CCCC3=O)CC2)nn1` gave an INHIBITION of 27.7%. Molecule `N#Cc1cccc(N2CCOC3(CNCCOC3)C2)n1` (stereo not given) has an INHIBITION of 32.7%. `C[C@]1(O)CN(CCC(N)=O)CC[C@@H]1Oc1cccc(F)c1` was tested, and the INHIBITION was 53%. Work on `Cc1ccc(C(=O)N2CC[C@H](Oc3cccnc3C)[C@@H](O)CC2)s1` yielded an INHIBITION of 44.1%. With `C=Cc1ccc(C(=O)N2CCCC(Nc3ccc(OC)cc3)C2)cc1` (stereo not given) the INHIBITION was 73.5%. `COC(=O)C1CCCCN1C(=O)c1cn(C/C=C/c2ccccc2)nn1` (stereo not given) was tested, and the INHIBITION was 9.79%. `COc1cccc(CN2CCC3(CCN(c4ncc(C)cn4)CC3)C2)c1` was tested, and the INHIBITION was 31.9%. In the case of `Cc1nc(C(C)C)sc1C(=O)NCCn1nc2ccccn2c1=O`, the INHIBITION is reported as -22.5%. Work on `Cn1ccnc1CN1CCCC(CCc2ccc(F)c(F)c2)C1` (stereo not given) yielded an INHIBITION of 37.7%. With `Cc1noc([C@@H]2C[C@H]3OCC[C@H]3N(S(=O)(=O)c3ccccc3)C2)n1` the INHIBITION was -5.08%. `O=C(Cc1cccs1)N1C[C@@H]2COC[C@]2(COCc2cccnc2)C1` was tested, and the INHIBITION was 43.9%. For `COc1ccccc1CN(Cc1cccs1)S(=O)(=O)N(C)C(C)C`, the INHIBITION was 67.5%. In the case of `Cc1ccn(-c2cccc(C(=O)N3CCCC(n4ccnc4C)C3)c2)n1` (stereo not given), the INHIBITION is reported as 44.8%. `CCn1ccnc1CN1CCCN(C(=O)c2cnc(C)cn2)CC1` showed an INHIBITION of -4.16%. `CS(=O)(=O)N1CCC2(CC1)CC(CC(=O)NCC1CC1)c1ccccc12` (stereo not given) was tested, and the INHIBITION was 3.69%. `c1cc(CN2CC[C@H]3CO[C@H](CN4CCOCC4)[C@H]3C2)cs1` gave an INHIBITION of 2.59%. In the case of `CN(Cc1cnn(C)c1)C(=O)Cc1ccc2c(c1)OCCO2`, the INHIBITION is reported as -18.5%. In the case of `CS(=O)(=O)NCc1cc(-c2cc(F)cc(F)c2)nc(N2CCOCC2)n1`, the INHIBITION is reported as -4.82%. `Cc1ccc(CN2CCOC3(CCN(CC4CCOC4)CC3)C2)cc1` (stereo not given) showed an INHIBITION of 36.7%. For `COc1ccc(COCC(O)CNC(=O)c2cc(C)cc(C)c2)cc1` (stereo not given), the INHIBITION was 17.7%. In the case of `O=C1NCCCc2[nH]c(Cc3cccc(Cl)c3)nc21`, the INHIBITION is reported as 32%. `COCC1CN(Cc2ccc(C)o2)Cc2nnn(C)c21` (stereo not given) showed an INHIBITION of -102%. In the case of `CCCN(CCO)C(=O)C1CCC(=O)N(CCc2ccc(Cl)cc2)C1` (stereo not given), the INHIBITION is reported as -39.9%. Molecule `CC(C(=O)O)n1nc(C(F)(F)F)c(Br)c1C1CC1` (stereo not given) has an INHIBITION of 38.3%. `Cc1cccc(-c2nc3cc(S(=O)(=O)N4CCCC4)ccc3n2C)n1` showed an INHIBITION of -7.53%. Molecule `CCOC(=O)CN1CC(c2nc(-c3ccsc3)no2)C1` has an INHIBITION of 9.96%. For `O=C1N(c2cccnc2)CCC12CCCN(Cc1ccoc1)C2` (stereo not given), the INHIBITION was -29.3%. `N#CC1(NC(=O)c2ccc(-c3nc(C4CC4)n[nH]3)cc2)CCSC1` (stereo not given) was tested, and the INHIBITION was 22%. For `Cc1ncsc1CN1Cc2cn(C)nc2C(COCC2CC2)C1` (stereo not given), the INHIBITION was 43.9%. Molecule `Cc1ccoc1C(=O)N1C[C@@H](OCC2CC2)[C@H]2OCCC[C@H]21` has an INHIBITION of 55.2%. For `COc1c(C2CCCN2CC(=O)Nc2nc(C)cs2)c(C)nn1C` (stereo not given), the INHIBITION was 31.9%. `O=C1NCC2=Nc3ccccc3NC(c3ccc(O)cc3)C12` (stereo not given) showed an INHIBITION of -72.4%. Work on `CCc1ncnc2c1CCN(Cc1ccccn1)CC2` yielded an INHIBITION of -9.48%. With `CN(C)CCOC[C@H]1CC[C@H]2[C@H](CCN2C(=O)c2ccoc2)O1` the INHIBITION was 34.6%. In the case of `CCc1nc(N2CCCC(CO)(CCOC)C2)ncc1C` (stereo not given), the INHIBITION is reported as -1.83%. For `CN[C@@H](CO)C(=O)NCc1cc2n(n1)CCCN(C1CCCCC1)C2`, the INHIBITION was 12.5%. `Cc1nc(NC(=O)NC2CC(=O)N(C)C2)nn1C(C)C` (stereo not given) showed an INHIBITION of 40.6%. With `CCc1ccc(CN2CCc3ncnc(N4CCOCC4)c3CC2)o1` the INHIBITION was 12.7%. `c1cc(CO[C@@H]2CC[C@H]3[C@H]2OCCN3CC2CCOCC2)ccn1` gave an INHIBITION of 68.8%. Work on `COC(=O)C(C)N(Cc1cc(C)on1)C1CC1` (stereo not given) yielded an INHIBITION of 52.2%. In the case of `CCn1cnnc1CNC(=O)N(C)C(C)c1cccs1` (stereo not given), the INHIBITION is reported as -41.1%. `O=C(c1ccncn1)N1C[C@@H]2CN(Cc3cccnc3)CCO[C@@H]2C1` showed an INHIBITION of 17.5%. Work on `O=C(CCCNc1ncccn1)Nc1cc(C(F)(F)F)c[nH]c1=O` yielded an INHIBITION of 29.15%. Work on `COc1ccc2cc(C(=O)NCCNc3ccc(C)nn3)[nH]c2c1` yielded an INHIBITION of -17.7%. For `Cn1cc(C(=O)NC(Cn2cccn2)C(C)(C)C)cn1` (stereo not given), the INHIBITION was 35.2%. For `Cc1csc(CNc2cnc3c(c2)c(C)nn3C)n1`, the INHIBITION was 16%.
